Holding throughout (experiment): NCI-60 one-dose screen, 48 h (100 = growth as untreated, 0 = no growth, -100 = all killed)
What all share (details): 10 µM

Test [1] deals with SR leukemia.
For test [2], the system named is RPMI-8226 leukemia.
For test [3], the system named is OVCAR-8 ovarian.
Test [4] deals with OVCAR-5 ovarian.
Test [5] relates to OVCAR-4 ovarian.
Test [6] has as its system SK-OV-3 ovarian.
The subject of test [7] is IGROV1 ovarian.
Test [8] has as its system OVCAR-3 ovarian.
For test [9], the system named is HS 578T breast.
In test [10] the test system is NCI/ADR-RES ovarian.
Test [11] relates to T-47D breast.
The subject of test [12] is BT-549 breast.
In test [13] the test system is MDA-MB-435 melanoma.
For test [14], the system named is SW-620 colon.
Test [15] has as its system HCT-116 colon.
Test [16] concerns KM12 colon.
Test [17] concerns MCF7 breast.
In test [18] the test system is HCC-2998 colon.

About 83,000 compounds went through this panel and 20% of them were active in at least one assay; those are over-represented in the sample as a whole.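 Cells were grown in 96-well plates and exposed to the test compound at a single concentration for 48 hours; results are reported as percent growth, with values below 10 considered active.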 A number with no mark means an inactive call. Calls of active or inactive are those of the source.

Take `Clc1cc(Cl)c(Cl)c(-c2nc(-c3cccnc3)cs2)c1`: the growth in test [1] is 9.83% (active); in test [2] it was 40%; in test [3], 78.8%; in test [4], 79.6%; in [5], 68.7%; in test [6] it was 102%. For the same molecule, the growth in [7] is 49.6%; in test [8], 71.7%; in [9] it was 98.9%; in test [10] it was 85.1%; in [11], -7.29% (active); in [12], 98.3%. The growth in test [13] was 4.27% (active); in test [14], 46.2%; in [15], 40.2%; in [16] it was 103%.
With `COc1ccc(-c2csc(NC(=O)CO[N+](=O)[O-])n2)cc1`, the growth in test [1] is 96.1%; in [2], 106%; in [3], 96.1%; in test [4] it was 113%; in test [5], 103%; in [6], 108%. Further, the growth is 97.9% in test [7]; 101% in test [8]; 104% in test [9]; 99.6% in [10]; 57% in test [11]; 106% in [13]. Also, the growth in test [14] was 103%; in [17], 92.6%; in [15], 102%; in [18], 105%; in [16], 95.8%.
With `CCCc1ccnc(NS(=O)(=O)c2ccc(N)cc2)n1`, the growth was 72.2% in test [1]; 41.4% in [2]; 75.2% in test [3]; 117% in test [4]; 54.7% in [5]; 95.9% in test [6]. In addition, the growth is 96.4% in test [7]; 73.5% in [8]; 82% in test [9]; 112% in [10]; 64% in test [11]; 77.9% in [13]. Also, the growth in [14] is 99.5%; in [17] it was 49.2%; in test [15], 66.1%; in test [18], 86.9%; in test [16], 74.9%.
Regarding `CCOC(=O)c1sc(NC(=O)c2cc(OC)c(OC)c(OC)c2)nc1C`, the growth is 79% in [1]; 83% in test [2]; 99.3% in test [3]; 108% in test [4]; 113% in test [5]; 152% in test [6]. Further, the growth in test [7] was -10.1% (active); in test [8] it was 103%; in test [9], 80.8%; in [10], 103%; in test [11], 118%; in [13], 102%. For the same molecule, the growth in test [14] was 98.1%; in [17], 87.5%; in [15], 111%; in test [18], 57.4%; in test [16], 99.3%.
Take `Fc1ccc(-c2cc(C(Cl)Cl)no2)cc1`: the growth in test [1] is 106%; in test [2], 96.1%; in [3], 109%; in test [4] it was 101%; in test [5], 92.2%; in test [6] it was 112%. The growth in [7] is 106%; in test [8], 98.2%; in test [9], 93%; in [10], 108%; in test [11], 110%; in [13], 97.3%. The growth was 92.1% in test [14]; 88.7% in test [17]; 90.3% in test [15]; 107% in [18]; 94.4% in test [16].
As to `CCN(CCCNC(=O)Cc1cc(=O)oc2cc(N(C)C)ccc12)CCNc1ccnc2cc(Cl)ccc12`, the growth was 1.46% (active) in test [1]; 54.7% in test [2]; 83.9% in test [3]; 109% in test [4]; 81.7% in test [5]; 116% in [6]. In addition, the growth in test [7] is 94%; in test [8] it was 106%; in [9], 98.3%; in [10], 109%; in [11] it was 123%; in test [13], 46.7%. The growth was 74.9% in test [14], 53.3% in test [15], 79.5% in [18] and 92.7% in test [16].
As for `Cc1ccc(Cl)cc1Nc1nc(C(F)(F)F)ccc1C(=O)N/N=C/c1c(Cl)cccc1Cl`, the growth in [1] was 123%; in test [2] it was -51.2% (active); in [3] it was 10.6%; in test [4], 24.2%; in [5], 17.5%; in test [6], -8.46% (active). Also, the growth is -8.67% (active) in test [7]; -28.5% (active) in test [8]; -10.1% (active) in test [9]; 5.19% (active) in [10]; -10.9% (active) in [11]; 31% in [12]. Besides, the growth in [13] was 13.1%; in [14], 3.99% (active); in test [15], 12.7%; in test [16] it was -15.9% (active).
In the case of `CC(=O)CS(C)(=O)=O`, the growth in [1] was 94.8%; in test [2] it was 105%; in test [3], 105%; in test [4] it was 102%; in test [5], 112%; in test [6], 104%. In addition, the growth in test [7] was 108%; in [8], 111%; in test [9] it was 107%; in [10], 109%; in test [11], 109%; in test [12] it was 109%. For the same molecule, the growth in [13] was 106%; in test [14] it was 102%; in [15], 107%; in test [18], 102%; in test [16], 114%.

The values are drawn from PubChem BioAssay (NCI).
